In the library only some 1.5% were active in any assay of this set; here they are far more common.
ABHD5-PLIN5 inh: ABHD5-PLIN5 protein interaction inhibition; Split G. princeps luciferase complementation, luminescence, 4 h; inhibition, % at 4 µM; 360,000 compounds, 0.78% hits; AID 602281;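 active means inhibition above the mean inhibition across every tested compound plus 3 SD, cut at about 22% in these data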;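 further: 0% = DMSO only wells and the 100% control is not disclosed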
TLR4-MyD88 BLA: TLR4-MyD88 interaction inhibition in cells; 200,000 compounds, 0.18% hits; inhibition, % at 8.4 µM; AID 861; HeLa CL3-4 TLR4/MyD88 BLA complementation, FRET ratio; in the data active means inhibition above about 25%;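 further: 0% = vehicle and 100% = reference inhibitor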
Target sequence (O00206 whole entry, looked up): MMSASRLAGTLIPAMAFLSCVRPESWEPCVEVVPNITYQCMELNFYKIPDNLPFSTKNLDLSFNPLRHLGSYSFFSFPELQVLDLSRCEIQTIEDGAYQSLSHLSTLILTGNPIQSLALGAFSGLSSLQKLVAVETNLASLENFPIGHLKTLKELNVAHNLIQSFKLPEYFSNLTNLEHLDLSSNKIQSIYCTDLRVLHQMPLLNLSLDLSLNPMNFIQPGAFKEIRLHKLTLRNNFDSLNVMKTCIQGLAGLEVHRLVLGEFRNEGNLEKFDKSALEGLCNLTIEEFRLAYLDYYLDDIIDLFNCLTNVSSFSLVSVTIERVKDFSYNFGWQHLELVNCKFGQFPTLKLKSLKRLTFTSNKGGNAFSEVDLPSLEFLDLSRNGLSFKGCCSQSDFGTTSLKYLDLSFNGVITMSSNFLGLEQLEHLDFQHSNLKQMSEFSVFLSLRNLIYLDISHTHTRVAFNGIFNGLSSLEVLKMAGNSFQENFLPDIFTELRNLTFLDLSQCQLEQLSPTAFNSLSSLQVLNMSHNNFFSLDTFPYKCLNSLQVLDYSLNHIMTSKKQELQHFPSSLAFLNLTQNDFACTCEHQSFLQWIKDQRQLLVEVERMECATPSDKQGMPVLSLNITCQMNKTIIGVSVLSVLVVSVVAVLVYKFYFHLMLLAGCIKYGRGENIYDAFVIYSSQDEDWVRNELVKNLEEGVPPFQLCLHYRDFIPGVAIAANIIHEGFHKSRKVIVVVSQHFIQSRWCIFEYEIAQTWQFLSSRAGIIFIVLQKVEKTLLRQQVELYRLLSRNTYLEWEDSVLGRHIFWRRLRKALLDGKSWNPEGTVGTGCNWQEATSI
Target sequence (Q99836 whole entry, looked up): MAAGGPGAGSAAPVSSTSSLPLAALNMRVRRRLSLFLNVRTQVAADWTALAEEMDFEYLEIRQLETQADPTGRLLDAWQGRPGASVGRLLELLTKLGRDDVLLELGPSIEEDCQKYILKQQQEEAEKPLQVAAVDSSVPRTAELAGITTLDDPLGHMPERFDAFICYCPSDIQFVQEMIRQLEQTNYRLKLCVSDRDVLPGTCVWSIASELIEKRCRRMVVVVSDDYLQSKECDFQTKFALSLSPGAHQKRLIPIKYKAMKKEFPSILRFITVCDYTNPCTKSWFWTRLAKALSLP
Beta2AR agonist: agonists of human beta-2 adrenergic receptor inducing internalization; AID 504454; P07550; response, % (concentration not given with the values); 340,000 compounds, 0.43% hits; Am2.2-beta2AR cells, FAP receptor internalization, flow cytometry;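 active means response above a set limit, near 3 SD of response in nonfluorescent compounds, cut at about 42% in these data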
NOD2-RIPK2 inh: inhibitors of human NOD2-RIPK2 interaction; CHO BLA complementation NOD2-RIPK2, CCF4 ratio; inhibition, % at 4.98 µM; 360,000 compounds, 0.38% hits; AID 624267; in the data active means inhibition above about 21%;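 further: 0% = vehicle only and 100% = reference blocker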
TLR9-MyD88 inh: inhibitors of human TLR9-MyD88 binding. Q9NR96+Q99836. CHO BLA complementation TLR9-MyD88, CCF4 FRET ratio. inhibition, % at 4.98 µM. 340,000 compounds, 0.21% hits;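 active means inhibition above the mean over all tested compounds plus 3 SD, cut at about 21% in these data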;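 further: 0% = DMSO only wells and 100% = clavulanate BLA inhibitor control wells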
NTR1 ag: NTR1 (human) agonism; P30989; NTR1-U2OS beta-arrestin-GFP spot imaging, agonist mode; activation, % at 20 µM; 330,000 compounds, 0.17% hits; AID 493036;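 active means activation at or above 40% of the spot to cytoplasm intensity ratio, with at least 20 cells analyzed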;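 further: 0% = DMSO without peptide and 100% = 100 nM NTR1 peptide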
TLR9-MyD88 conf: confirmation of human TLR9-MyD88 binding inhibitors; shares compounds with TLR9-MyD88 inh; CHO TLR9/MyD88 BLA complementation, CCF4 FRET ratio; inhibition, % at 4.98 µM; 680 compounds, 51% hits;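 active means mean inhibition across three repeats above about 21% taken from the earlier screen, limit read from the data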;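 further: blue over green emission ratio reports constitutive TLR9 MyD88 association via BLA complementation; 0% = DMSO vehicle wells and 100% = clavulanate BLA inhibitor wells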
BLA counter-1: counter-screen for TLR9-MyD88 inhibitors: non-selective beta-lactamase inhibitors | 680 compounds, 7% hits | shares compounds with TLR9-MyD88 inh | CHO-BLA cells, CCF4 FRET ratio, BLA reporter | inhibition, % at 4.98 µM | AID 540251;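 active means mean inhibition above a 50% cutoff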;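 further: counterscreen of TLR9-MyD88 hits on CMV-driven BLA in CHO-K1 cells; 0% = DMSO alone and 100% = clavulanate blocking BLA; higher means less blue over green ratio so more BLA blockade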
TLR9 CHO tox: counter-screen for TLR9-MyD88 inhibitors: cytotoxicity in CHO cells; luminescence; inhibition, % at 4.98 µM; 680 compounds, 39% hits; AID 588336; shares compounds with TLR9-MyD88 inh; in the data active means inhibition above about 11%
ABHD5 PLIN5 conf: ABHD5-PLIN5 interaction inhibition, confirmed; shares compounds with ABHD5-PLIN5 inh; biochemical ABHD5-PLIN5 interaction, luminescence; inhibition, % at 4 µM; 2,200 compounds, 67% hits; AID 651612; in the data active means inhibition above about 23%;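 further: 0% = DMSO vehicle wells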
HNF4 counter: active in HNF4 split-luciferase counter-screen for ABHD5-PLIN5 inhibitors; shares compounds with ABHD5-PLIN5 inh; HNF4 dimerization, luminescence, biochemical; inhibition, % at 4 µM; 2,200 compounds, 77% hits; AID 651674;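 active means mean inhibition across replicate wells exceeding the computed hit threshold, cut at about 13% in these data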;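 further: light from luciferase halves that rejoin when HNF4 fusion proteins dimerize; 0% = DMSO only wells and the 100% control is not given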
NOD2-RIPK2 conf: confirmation of human NOD2-RIPK2 interaction inhibitors. shares compounds with NOD2-RIPK2 inh. CHO cells, NOD2-RIPK2 BLA complementation, CCF4 FRET. inhibition, % at 4.98 µM. 1,200 compounds, 70% hits. AID 624370;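 active means mean inhibition across replicates above a set limit taken from the earlier primary screen, cut at about 21% in these data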;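 further: 0% = DMSO-only wells and the high end = clavulanate BLA-blocked wells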
BLA counter-2: NOD2-RIPK2 counterscreen BLA reporter activity. shares compounds with NOD2-RIPK2 inh. CHO BLA reporter, CCF4 FRET ratio. inhibition, % at 4.98 µM. 1,200 compounds, 57% hits. AID 624371;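 active means mean inhibition above the low-control mean inhibition plus three low-control SD, cut at about 11% in these data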;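 further: 0% = DMSO only wells and 100% = clavulanate high control wells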
Active calls of the source: *; · = not tested or not shown.

SMILES	ABHD5-PLIN5 inh	TLR4-MyD88 BLA	Beta2AR agonist	NOD2-RIPK2 inh	TLR9-MyD88 inh	NTR1 ag	TLR9-MyD88 conf	BLA counter-1	TLR9 CHO tox	NOD2-RIPK2 conf	BLA counter-2	others
CN=c1scc(-c2cccs2)n1/N=C/c1ccccc1O	-7	-5	-6	6	26*	10	8	6	9	·	·
COCCNC(=O)C1CCCN(C(=O)c2ccc3sccc3c2)CC1 (centres undefined)	0	·	·	12	·	·	·	·	·	·	·
Cc1ccc(Cn2cccc2/C=C2/C(=N)N3C=CSC3=NC2=O)cc1	2	1	11	-7	30*	2	6	11	16*	·	·
Cc1cc2nc(-c3ccco3)c(CC(C)(C)C)n2c(C)c1Br	10	·	·	7	·	·	·	·	·	·	·
CC(=O)C1=C(C)NC(SCC(=O)c2ccc(Cl)c(Cl)c2)=C(C#N)C1c1ccco1 (centres undefined)	-1	18	10	4	21*	2	7	8	9	·	·
CN1CCCCC1(C)C(=O)NCc1cc(Cl)ccc1F (centres undefined)	8	·	·	6	·	·	·	·	·	·	·
Cc1ccc(S(=O)c2snnc2C)cc1 (centres undefined)	-4	·	-11	-11	-6	-1	·	·	·	·	·
COc1ccc(-c2c(C)oc3c(CN4CCCCC4C)c(O)ccc3c2=O)cc1 (centres undefined)	1	·	-6	4	5	0	·	·	·	·	·
COc1cccc(C(O)c2nc(-c3ccc(OC)nc3)cs2)c1 (centres undefined)	-1	·	·	-7	·	·	·	·	·	·	·
O/N=C/c1cn(-c2ccccc2)nc1-c1ccccc1	3	·	-2	-6	-10	·	·	·	·	·	·
COC1=C(OC)C(=O)C(Sc2ccc3ccccc3c2)=CC1=O	81*	·	16	25*	20	·	·	·	·	70*	31*	ABHD5 PLIN5 conf=72*;HNF4 counter=104*
COc1cc(CNCCN2CCOCC2)ccc1OCc1cccc(Cl)c1	10	-2	3	-2	1	1	·	·	·	·	·
CC(=O)Nc1cc2c3c(cccc3c1)-c1ccccc1-2	7	·	-132	22*	24*	·	17	15	1	19	36*
O=C(Nc1ccc(OC(F)(F)F)cc1)N1CCc2nc(NCc3cccc(Oc4ccccc4)c3)ncc2C1	-9	·	·	3	·	·	·	·	·	·	·
CC(=O)Nc1ccc(-c2ccnc3c2CC(C(=O)Nc2cccc(OC(F)(F)F)c2)O3)cc1 (centres undefined)	1	·	·	0	·	·	·	·	·	·	·
CC[C@@H](C)[C@H](NC(=O)OC(C)(C)C)c1nnc(S(=O)(=O)Cc2cc(C)ccc2C)o1	61*	11	11	59*	-2	-1	·	·	·	53*	-4	ABHD5 PLIN5 conf=72*;HNF4 counter=102*
COc1ccc(OC)c(C=Cc2ccc([N+](=O)[O-])cc2)c1	3	·	·	43*	34*	·	26*	27	7	46*	53*
CCCc1cc(Nc2cccc(OC)c2)n2ncnc2n1	3	6	3	2	0	3	·	·	·	·	·
Cc1ccc(N=c2ssnc2Cl)cc1	9	-3	0	-1	-5	1	·	·	·	·	·
COC(=O)c1ccc(NC(=O)c2nc(S(=O)(=O)Cc3cccc(C)c3)ncc2Cl)cc1	44*	·	29	18	42*	-2	33*	27	100*	·	·	ABHD5 PLIN5 conf=92*;HNF4 counter=95*
CCCCCNC(=O)C(c1cccc2ccccc12)n1c(=O)c(-c2ccccc2)nc2ccccc21 (centres undefined)	-2	·	·	-15	·	·	·	·	·	·	·
CCCC(=O)NC1=C(Cl)C(=O)c2ccccc2C1=O	48*	·	38	71*	37*	·	61*	6	99*	90*	29*	ABHD5 PLIN5 conf=64*;HNF4 counter=101*
Cc1ccsc1/C=C1\Oc2cc(O)ccc2C1=O	4	·	·	50*	25*	·	16	21	1	40*	52*
CCc1nc2ccc(C(=O)Nc3cccc(NS(C)(=O)=O)c3)cn2c1N(CC)Cc1cccc(Br)c1	0	·	·	-12	·	·	·	·	·	·	·
Cc1cn2nc(N)c3ccccc3c2n1	-5	-4	3	37*	1	-1	·	·	·	-4	2
CCc1ccc(OCC(=O)N/N=C(\C)c2ccc(OC(F)F)cc2)cc1	1	7	4	-8	21*	7	1	4	4	·	·
O=C(COC(=O)c1cccc(S(=O)(=O)N2CCc3ccccc3C2)c1)NCc1ccco1	-3	9	-1	-8	1	-1	·	·	·	·	·
O=C(NCc1ccccc1)C1c2ccccc2OCC(=O)N1CCc1c[nH]c2ccccc12 (centres undefined)	-10	·	·	-1	·	·	·	·	·	·	·
O=C(Nc1ccccc1)C1=C(c2ccccc2)S(=O)(=O)CCS1(=O)=O	88*	11	28	50*	22*	·	19	1	97*	60*	12*	ABHD5 PLIN5 conf=100*;HNF4 counter=108*
O=C(C#Cc1ccccc1)c1ccco1	39*	·	82*	78*	30*	4	48*	13	97*	83*	18*	ABHD5 PLIN5 conf=54*;HNF4 counter=107*

From PubChem
